From PubChem
This is a sample that favours compounds with a hit; in the whole collection about 11% have one here.
HPGD block – HPGD (human) dehydrogenase inhibition; P15428; purified HPGD, NADH fluorescence kinetic, PGE2 substrate; Potency, µM, for the others: top-dose activity change, negative = inhibition, usual class: inhibitors; 150,000 compounds, 4.3% hits; AID 894; also: potency is read from the fitted curve at half-maximal effect
Target sequence (P15428 whole entry, looked up): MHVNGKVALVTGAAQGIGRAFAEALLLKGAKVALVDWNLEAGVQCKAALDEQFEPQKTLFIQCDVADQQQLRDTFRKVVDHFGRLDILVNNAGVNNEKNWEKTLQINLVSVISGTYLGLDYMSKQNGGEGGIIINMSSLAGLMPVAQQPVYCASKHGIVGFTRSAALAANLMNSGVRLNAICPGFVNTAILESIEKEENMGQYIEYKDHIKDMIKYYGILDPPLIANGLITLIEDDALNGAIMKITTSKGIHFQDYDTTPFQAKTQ
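20 nM HPGD preincubated 15 min at room temperature with compound in 50 mM Tris-HCl pH 8, 0.01% Tween 20. Started with 1 mM NAD+ and 30 uM prostaglandin E2; NADH fluorescence (360/450 nm) read 5 times over 30-s intervals, last minus first.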
IMPase inh – cell-permeable inhibitors of inositol monophosphatase (IMPase) | AID 901 | inhibition (IP1 accumulation), % at 46.1 µM | 120,000 tested, under 10 active | CHO-M1 cells, IP1 accumulation, HTRF TR-FRET ratio; active = well fitted curve in the direction sought with a large enough effect in the signal ratio, not every such curve was filed as active; inconclusive = small, poorly fitted or top-dose-only effect, or a change in a side signal; inactive = no such curve, though single readings can be large or run the other way; the % refers to the signal ratio;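 also: cells stimulated with carbachol in lithium chloride buffer; plate controls were DMSO basal wells for no effect and reference inhibitor wells for full effect; higher means more IMPase inhibition seen as more IP1 and lower FRET ratio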
Target sequence (P97697 whole entry, looked up): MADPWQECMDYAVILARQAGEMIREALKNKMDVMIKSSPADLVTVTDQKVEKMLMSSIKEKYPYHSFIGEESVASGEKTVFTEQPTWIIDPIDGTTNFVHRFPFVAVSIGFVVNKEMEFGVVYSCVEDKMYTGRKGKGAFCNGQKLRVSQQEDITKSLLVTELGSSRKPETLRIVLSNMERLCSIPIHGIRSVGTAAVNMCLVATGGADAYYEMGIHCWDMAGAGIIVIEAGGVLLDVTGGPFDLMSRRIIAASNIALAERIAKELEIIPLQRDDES
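Measured: the HTRF emission ratio (665/620 nm) plus the 620 nm donor channel, each fitted to the Hill equation to give AC50. Cells were CHO-M1 given compounds up to 46 uM and a 30 min carbachol stimulation at 37C.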
ALDH1A1 block – inhibitors of human aldehyde dehydrogenase 1A1 | Potency, µM (titrated, usually from 75.3 µM), for inactives: top-dose activity, negative = inhibition, hits mostly inhibitors | Purified ALDH1A1, NADH fluorescence, propionaldehyde substrate | 220,000 compounds, 7.3% hits | P00352;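 also: potency is read from the fitted curve at half-maximal effect; plate controls were no enzyme wells and a reference inhibitor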
PNC inhibitor – perinucleolar compartment assembly inhibition. PC3M PTB-GFP, PNC prevalence imaging, 16 h; active compounds read low. activity change (PNC), negative = inhibition, % at 10 µM. 140,000 compounds, 3.1% hits;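 active = readout at or below -70, meaning at least 70% loss of cells showing the perinucleolar compartment, a nuclear body marking cancer cells; inconclusive = readout between -30 and a set limit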;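 also: plate controls were DMSO wells for no effect and camptothecin positive control wells for full effect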
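Compounds are pinned in duplicate onto adhered PC3M cells stably expressing GFP-tagged PTB and incubated 16 h at 37 C. Cells are then fixed, nuclei stained with Hoechst, and PNC-positive cells counted.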
IMPase Li inh – IMPase inhibition in cells with lithium potentiation. CHO-M1 cells, IP1 TR-FRET (IP-One), carbachol + lithium. Potency, µM (highest dose often 59.4 µM), for the others: top-dose activity, negative = IMPase inhibition, most hits filed as inhibitors. 210,000 compounds, 0.35% hits. AID 1457; active = well fitted inhibition curve with a large enough effect; inconclusive = small, poorly fitted or top-dose-only effect; inactive = no such curve, though single readings can be large or run the other way;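 also: IP1 builds up when IMPase is blocked and the TR-FRET signal falls; potency is read from the fitted curve at half-maximal effect; plate controls were basal vehicle for no effect and high inhibitor control for full effect; nearly all actives have a fitted effect of over 50% in size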
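Lithium-sensitised IP1 accumulation assay; M1-expressing CHO cells treated 30 min at 37C with compound. Competitive antibody detection by time-resolved FRET followed a 10 min room-temperature lysis step.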
The depositor's hits bear a star; ? = inconclusive; nt = no result given; [ ] = another dose, or the depositor's remark. Unless noted, calls follow the shape of the dose curve; as a rule, active = well fitted inhibition curve with a large enough effect (not every such curve was filed as active); inconclusive = small, poorly fitted or top-dose-only effect, or another doubt; inactive = no such curve, though single readings can be large or run the other way. Unless noted, % is scaled to controls: 0 for no effect and ±100 for the full control effect.

SMILES | HPGD block | IMPase inh | ALDH1A1 block | PNC inhibitor | IMPase Li inh
C=CCN(C(=O)CSc1nc2[nH]ncc2c(=O)n1-c1ccccc1OC)c1ccccc1 | -2% | -2 | 13µM* | ? | 1%[38.3 µM]
Oc1ccc(N=C/C=C/c2ccc(Br)cc2)cc1-c1nc2ccccc2s1 | -16% | nt | ? | 3 | 14%
CCSc1nnc2c(n1)OC(c1ccc(C)cc1)N(C(C)=O)c1ccccc1-2 (configuration not stated) | nt | 10 | nt | nt | nt
Cc1ccc(-n2cc(CN3CCN(Cc4nccn4C)CC3)c(-c3ccc(F)cc3)n2)cc1 | nt | nt | 25µM* | nt | 7%
O=S(NCc1ccco1)C12CC3CC(CC(C3)C1)C2 (configuration not stated) | ? | -13 | ? | -100* | -1%
CCCCCN(CCCCC)C(=O)[C@H](CCC(=O)O)NC(=O)c1ccc(Cl)c(Cl)c1 | 5% | -4[20.6 µM] | 1%[20.9 µM] | nt | 0%
CC(C)(C)N1C(=O)[C@H]2[C@@H]3[C@H](O)C=CC(=O)[C@H]3CC[C@H]2C1=O | nt | nt | 9%[13.5 µM] | nt | nt
O=C(NC1=C(NC2CCS(=O)(=O)C2)C(=O)c2ccccc2C1=O)c1ccccc1 (configuration not stated) | nt | nt | 20µM* | nt | 13%
O=C(O)c1cc2c(cc1S(=O)(=O)O)[C@H]1[C@@H](C3[C@H]2[C@@]2(Cl)C(Cl)=C(Cl)C3(Cl)C2(Cl)Cl)[C@]2(Cl)C(Cl)=C(Cl)C1(Cl)C2(Cl)Cl (some centres not stated) | ? | nt | -11%[13.5 µM] | nt | -8%
Cc1c(Cl)cccc1NC(=S)NNc1ncc(C(F)(F)F)cc1Cl | -11% | -2 | 14µM* | -5 | -3%[38.3 µM]
COCCN(C(=O)CSc1nncn1-c1ccccc1)c1c(N)n(Cc2ccccc2)c(=O)[nH]c1=O | -10% | nt | 14% | ? | 2%
COc1cc2c(c3oc(-c4ccccc4)cc(=O)c13)C=CC(C)(C)O2 | nt | nt | 10µM* | nt | 16%
CC[n+]1c(/C=C2/C=C(C)CC(C)(C)C2)sc2ccc(OC)cc21 | -26% | 9 | 8.9µM* | -30 | 54%[38.3 µM]
Cc1nc(N2CCOCC2)c2nc(-c3ccccc3)n(CCN3CCOCC3)c2n1 | ? | nt | ? | nt | -9%
S=C1NC2=C(CCCC2=C2SCCCS2)C(c2ccccc2)N1 (configuration not stated) | nt | nt | 1µM* | nt | -2%
Cc1ccccc1OCc1nnc(SCC(=O)Nc2ccc3c(c2)OCO3)n1C | -16% | 10 | 8% | 13 | 9%[38.3 µM]
Cc1ccc(Cn2cnc3ccccc32)cc1C | -6% | nt | -6% | -1 | 5%
Cc1cccc(NNC(N)=S)c1 | nt | nt | 8.9µM* | nt | -1%
CCOC(=O)C(=O)C1(C(=O)OCC)Oc2cc(OC)cc(OC)c2C(=O)C1c1ccccc1 (configuration not stated) | -10% | nt | 10µM* | nt | -4%
O=C(Nc1cccc(Cl)c1)Nc1cc(S(=O)(=O)N2CCOCC2)ccc1N1CCCC1 | ? | nt | ? | 53 | 6%
COCOc1c2c(c(OCOC)c3c(OCOC)cccc13)/C(=N/NS(C)(=O)=O)C1=C2CCCC1 | ? | nt | -14% | nt | 4%
Cc1cc(NC(=O)CSc2cn(CCNC(=O)c3ccc(F)cc3)c3ccccc23)no1 | -1% | 1 | ? | -10 | 6%[38.3 µM]
CC(C)Cc1cc(C(=O)Nc2sc3c(c2C#N)CCCC3)no1 | 28µM* | -3 | 18µM* | 35 | 3%
CCC(C)(C)C1CCC(=NNS(=O)(=O)c2ccc(C)c([N+](=O)[O-])c2)CC1 (configuration not stated) | -3% | -3 | 7.9µM* | ? | -8%
Cc1ccc(/C([O-])=C(/C(=S)NCCN2CCOCC2)[n+]2ccccc2)cc1[N+](=O)[O-] | nt | nt | 22µM* | nt | 19%
SMILES | HPGD block | IMPase inh | ALDH1A1 block | PNC inhibitor | IMPase Li inh
CCOc1ccc(N(C(C)=O)c2nc(C)cc(C)c2C#N)cc1 | 2% | 4 | 0% | -14 | 6%
COc1cc(C=O)ccc1OCCOCCOc1cc(C)ccc1Cl | nt | -1 | 4% | -1 | nt
O=C(Nc1cc(S(=O)(=O)N2CCOCC2)ccc1N1CCCCC1)c1cc(-c2ccccn2)nc2ccccc12 | nt | nt | 7.1µM* | nt | 23%
CCCn1nnc(NC(=O)c2ccc(Cl)cc2Cl)n1 | -22% | 7 | ? | -26 | 29%[38.3 µM]
Cc1ccc(C2(CC(=O)N3CCCC3)CCOC(C(C)C)C2)cc1 (configuration not stated) | -13% | 1 | ? | -23 | 27%[38.3 µM]
Cc1ccc(S(=O)(=O)Oc2ccc(/C=C(/NC(=O)c3ccccc3)C(=O)Nc3ccccc3)cc2)cc1 | ? | -2 | ? | 27 | 4%[38.3 µM]
CC(=O)c1cc2c(O)c(O)ccc2o1 | nt | 16 | ? | ? | nt
CCCCCCCCCCCCCCC(C(=O)O)C(O)(CC(=O)OC)C(=O)O (configuration not stated) | 16µM* | nt | -2% | nt | 9%
O=C(c1cc2nc(-c3ccco3)cc(C(F)(F)F)n2n1)N1CCN(Cc2ccccc2)CC1 | ? | -2 | ? | 21 | 6%[38.3 µM]
S=c1[nH]nc(CCc2ccccc2)n1-c1ccccc1 | 16µM* | nt | ? | 7 | 2%
COc1ccc(NC(=O)CCS(=O)(=O)c2cccc3nonc23)cc1 | nt | nt | ? | nt | 0%
N#Cc1c(NC(=O)c2cc(-n3cnnc3)ccc2Cl)sc2c1CCCC2 | -11% | 4[1.84 µM] | 13µM* | 21 | ?
Cc1[nH]n(-c2ncc(-c3ccc(Cl)cc3)s2)c(=O)c1C(c1ccc(Cl)cc1)C(C#N)C#N (configuration not stated) | 10µM* | 5 | ? | -26 | 2%
Cc1cc(SCC(=O)c2cc3ccccc3o2)nc2ccccc12 | 35µM* | 4 | 28µM* | ? | -5%[38.3 µM]
CS(=O)(=O)N1CCN(c2ccccc2NC(=O)CSc2nnc(-c3ccco3)o2)CC1 | -10% | nt | 13µM* | 17 | -1%
COc1cccc(CNc2cccc3cccnc23)c1O | 32µM* | 4 | ? | -94* | 74%[38.3 µM]
O=C(Nc1nc2c(s1)CCCC2)c1cccnc1 | -10% | 5 | 11µM* | 32 | 52%[38.3 µM]
CCC(C)NC(=O)c1ccc2c(c1)N=C(C)c1cc(C)ccc1S2 (configuration not stated) | nt | 3 | nt | nt | nt
COc1ccc(NC(=S)NCCc2ccc(S(N)(=O)=O)cc2)c(OC)c1 | nt | nt | 22µM* | nt | 0%
Cc1cc(Cl)c(S(=O)(=O)N2CCSCC2)cc1OCC(=O)NC1CCCCC1 | -15% | 8 | 7.9µM* | -9 | 13%[38.3 µM]
O=C(CCN1C(=O)S/C(=C\c2ccccc2)C1=O)Nc1ccc(S(=O)(=O)Nc2nccs2)cc1 | -20% | 0 | ? | 21 | 6%[38.3 µM]
CCOc1ccc2nc(NC(=O)CSc3ccc(Cl)cc3)sc2c1 | -25% | 6 | -74% | 44 | 35%[38.3 µM]
CCN(CC)c1ccc(/C=N/NC(=O)Cc2cccs2)cc1 | ? | 3 | ? | 20 | 7%
Cc1ccc(N2CCN(/N=C/c3ccccc3[N+](=O)[O-])CC2)cc1 | nt | nt | 16µM* | nt | 12%
